The results in this text go back to PubChem BioAssay (NCATS).

Records with an inconclusive call do not appear. Calls of active or inactive are those of the source. Unless noted, calls follow the shape of the dose curve; as a rule, active = well fitted curve in the direction sought with a large enough effect; inconclusive = small, poorly fitted or top-dose-only effect, or another doubt; inactive = no such curve, though single readings can be large; an effect the other way counts as inactive or inconclusive.

One assay in a line: Viability qHTS for inhibitors of the SERCaMP assay screened against the NCATS CANVASS Library (AID 1347400). Also: nearly all actives have a fitted effect of over 70% in size. Also: potency is read from the fitted curve at half-maximal effect. As to activity change, negative = cytotoxicity: % is scaled to controls: 0 for no effect and ±100 for the full control effect. The conditions noted are these: SH-SY5Y SERCaMP cells viability, CellTiter-Glo, 48 h; series mostly up to 92.2 µM; activity change, negative = cytotoxicity: at the top concentration. In short, it runs like this:
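SH-SY5Y-GLuc SERCaMP MJH297-derived cells (1000 cells/well) were pre-incubated 4 h at 37C, then exposed to compounds for 48 h. Viability was read as CellTiter-Glo luminescence; bortezomib served as positive control.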
(In qHTS, concentration-response curves come from the screen itself.)
On to `CO[C@H](c1ccccc1)[C@H]1NC(=O)C(C)NC(=O)C(C[C@@H](C)CO)N(C)C(=O)[C@@H](C(O)c2cn(C(C)(C)C3CO3)c3ccccc23)NC(=O)C(C(C)C=C(C)C)NC(=O)C(CC(C)C)N(C)C(=O)C(C(C)C)NC1=O` (some centres undefined), for which the “activity change, negative = cytotoxicity” value is 1.72% [at 55.1 µM] (inactive).

Regarding `CC1=CC(=O)C2=C(C)C[C@H](O)[C@@H]3[C@H](OC(=O)[C@@H]3C)[C@@H]12`, the “activity change, negative = cytotoxicity” value is 0.3% (inactive).

As to `CCN1C[C@]2(C)CC[C@H](O)[C@]34C1C(C[C@H]23)[C@@]12CC[C@H](CC14)[C@](O)(COC(=O)c1ccc(OC)c(OC)c1)[C@H]2O` (some centres undefined), the “activity change, negative = cytotoxicity” value was -23% (inactive).

For `CCC(=O)CCCCC[C@@H]1NC(=O)[C@H]2CCCCN2C(=O)[C@H]([C@@H](C)CC)NC(=O)[C@H](Cc2cn(OC)c3ccccc23)NC1=O`, the Potency was 3.81 µM (active).

The nature of another assay: Redox Reaction Profiling qHTS: Assay Interference Panel against the NCATS CANVASS Library (AID 1347401).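 Also: 100% = activation by 2 µM chloranil control.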 The conditions noted are these: resazurin-DTT redox cycling, fluorescence, 15 min; series mostly up to 57.1 µM; activation (redox signal): at the top concentration. In short, it runs like this:
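Resazurin (5 uM) conversion to resorufin measured with 200 uM DTT in 50 mM HEPES pH 7.3, 50 mM NaCl. Compounds tested in 11-point qHTS series. Fluorescence (ex 525/em 598 nm) read before and after 15 min dark incubation.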
As for `CC1=CC2CC[C@@H]3[C@@H](C)C[C@H](C)[C@@H](C1)N23` (some centres undefined), the “activation (redox signal)” value was -19.4% (inactive).

Take `CC=C1CN(C=O)[C@H]2C[C@@H]1[C@@H](C(=O)OC)[C@@]13CCOC21Nc1ccccc13` (some centres undefined): the “activation (redox signal)” value is -6.87% (inactive).

Consider `C[C@@H]1CC[C@@H](c2ccoc2)N2C[C@@]3(CC[C@@H]12)CS[C@@]1(CC[C@H]2[C@H](C)CC[C@@H](c4ccoc4)N2[C@@H]1O)C3`, for which the “activation (redox signal)” value is -21.4% (inactive).

For the compound `CCN1C[C@]2(C)CC[C@@H](O)[C@]34C1[C@H](C[C@H]23)C12CCC(CC14)[C@](O)(CO)[C@H]2O` (some centres undefined), the “activation (redox signal)” value is -20.9% (inactive).

With `CO[C@@H](/C=C/CC/C=C/C(=O)O)[C@@H](O)[C@H](C)[C@@H](O)/C(C)=C/[C@H](C)C(=O)CCCC1CC(=O)NC(=O)C1`, the “activation (redox signal)” value is 10.8% (inactive).

As to `CCCC[C@@H]1CC[C@H]2CCCC(CCC)N12` (some centres undefined), the “activation (redox signal)” value was -2.9% (inactive).

Take `C[C@]12CC(O)C3[C@@H](CCC4C[C@@H](O)CC[C@@]43CO)[C@@]1(O)CCC2C1=CC(=O)OC1` (some centres undefined): the “activation (redox signal)” value was 4.45% (inactive).

Consider `CO[C@@H](/C=C/CC/C=C/C(=O)O)[C@@H](O)[C@H](C)/C=C(\C)[C@@H](O)[C@H](C)C(=O)CCCC1CC(=O)NC(=O)C1`, for which the “activation (redox signal)” value was 5.18% (inactive).

With `O=C(c1ccccc1O)c1[nH]c(Cl)c(Cl)c1-n1c(C(=O)c2ccccc2O)cc(Cl)c1Cl`, the “activation (redox signal)” value is -30.5% (inactive).

Take `CC[C@@H]1CN2CC[C@@]3(O)C(=Nc4cccc(OC)c43)[C@@H]2C[C@@H]1/C(=C\OC)C(=O)OC`: the “activation (redox signal)” value is -11.8% (inactive).

In the case of `c1ccc2c3c([nH]c2c1)CNCC3`, the “activation (redox signal)” value is -22% (inactive).

With `CNCCc1ccccc1`, the “activation (redox signal)” value is -21.6% (inactive).

With `CCCCC[C@@H]1OC(=O)[C@@H](C)N(C)C(=O)[C@H](CCCCC)OC(=O)C(C)N(C)C(=O)[C@H](CCCCC)OC(=O)[C@@H](C)N(C)C(=O)[C@H](CCCCC)OC(=O)C(C)N(C)C1=O` (some centres undefined), the “activation (redox signal)” value is -17.2% (inactive).

As to `CO[C@H](c1ccccc1)[C@H]1NC(=O)C(C)NC(=O)C(C[C@@H](C)CO)N(C)C(=O)[C@@H](C(O)c2cn(C(C)(C)C3CO3)c3ccccc23)NC(=O)C(C(C)C=C(C)C)NC(=O)C(CC(C)C)N(C)C(=O)C(C(C)C)NC1=O` (some centres undefined), the “activation (redox signal)” value is -5.37% [at 34.1 µM] (inactive).

Consider `CC1=CC(=O)C2=C(C)C[C@H](O)[C@@H]3[C@H](OC(=O)[C@@H]3C)[C@@H]12`, for which the “activation (redox signal)” value is -2.48% (inactive).

As to `CCN1C[C@]2(C)CC[C@H](O)[C@]34C1C(C[C@H]23)[C@@]12CC[C@H](CC14)[C@](O)(COC(=O)c1ccc(OC)c(OC)c1)[C@H]2O` (some centres undefined), the “activation (redox signal)” value was -19.6% (inactive).

Take `CCC(=O)CCCCC[C@@H]1NC(=O)[C@H]2CCCCN2C(=O)[C@H]([C@@H](C)CC)NC(=O)[C@H](Cc2cn(OC)c3ccccc23)NC1=O`: the “activation (redox signal)” value is -16.4% (inactive).

The nature of another assay: qHTS for inhibitors of Rabies Virus screened against the NCATS CANVASS Library (AID 1347402; calls by dose curve; also: 0% is about no effect). The conditions noted are these: Rabies virus infection cell assay; series mostly up to 45.9 µM; activity change, negative = inhibition: at the top concentration.
On to `CC1=CC2CC[C@@H]3[C@@H](C)C[C@H](C)[C@@H](C1)N23` (some centres undefined), for which the “activity change, negative = inhibition” value is -6.27% (inactive).

For the compound `CC=C1CN(C=O)[C@H]2C[C@@H]1[C@@H](C(=O)OC)[C@@]13CCOC21Nc1ccccc13` (some centres undefined), the “activity change, negative = inhibition” value was 0.842% (inactive).

`CCN1C[C@]2(C)CC[C@@H](O)[C@]34C1[C@H](C[C@H]23)C12CCC(CC14)[C@](O)(CO)[C@H]2O` (some centres undefined): the “activity change, negative = inhibition” value was 0.228% (inactive).

Take `CO[C@@H](/C=C/CC/C=C/C(=O)O)[C@@H](O)[C@H](C)[C@@H](O)/C(C)=C/[C@H](C)C(=O)CCCC1CC(=O)NC(=O)C1`: the “activity change, negative = inhibition” value is -2.55% (inactive).

Turning to `CCCC[C@@H]1CC[C@H]2CCCC(CCC)N12` (some centres undefined), the “activity change, negative = inhibition” value is -5.08% (inactive).

`C[C@]12CC(O)C3[C@@H](CCC4C[C@@H](O)CC[C@@]43CO)[C@@]1(O)CCC2C1=CC(=O)OC1` (some centres undefined): the “activity change, negative = inhibition” value was -14.6% (inactive).

On to `CO[C@@H](/C=C/CC/C=C/C(=O)O)[C@@H](O)[C@H](C)/C=C(\C)[C@@H](O)[C@H](C)C(=O)CCCC1CC(=O)NC(=O)C1`, for which the “activity change, negative = inhibition” value was 5.19% (inactive).

For the compound `CC[C@@H]1CN2CC[C@@]3(O)C(=Nc4cccc(OC)c43)[C@@H]2C[C@@H]1/C(=C\OC)C(=O)OC`, the “activity change, negative = inhibition” value was -8.77% (inactive).

Consider `c1ccc2c3c([nH]c2c1)CNCC3`, for which the “activity change, negative = inhibition” value was -17.2% (inactive).

Regarding `CNCCc1ccccc1`, the “activity change, negative = inhibition” value is -4.36% (inactive).

Turning to `CO[C@H](c1ccccc1)[C@H]1NC(=O)C(C)NC(=O)C(C[C@@H](C)CO)N(C)C(=O)[C@@H](C(O)c2cn(C(C)(C)C3CO3)c3ccccc23)NC(=O)C(C(C)C=C(C)C)NC(=O)C(CC(C)C)N(C)C(=O)C(C(C)C)NC1=O` (some centres undefined), the “activity change, negative = inhibition” value is -15.1% [at 27.4 µM] (inactive).

In the case of `CC1=CC(=O)C2=C(C)C[C@H](O)[C@@H]3[C@H](OC(=O)[C@@H]3C)[C@@H]12`, the “activity change, negative = inhibition” value is -17.1% (inactive).

Turning to `CCN1C[C@]2(C)CC[C@H](O)[C@]34C1C(C[C@H]23)[C@@]12CC[C@H](CC14)[C@](O)(COC(=O)c1ccc(OC)c(OC)c1)[C@H]2O` (some centres undefined), the “activity change, negative = inhibition” value was -3.76% (inactive).
